Reference: the supplement of paper PMC10681739

target: RUNX1 (UniProt Q01196); assay: RUNX1 binding intensity (PBM fluorescence), RUNX1 alone (arbitrary fluorescence units); higher = stronger binding; conditions: RUNX1 concentration 2 nM; ETS1 concentration 0 nM
Description: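 Cooperative gcPBM on 36-bp genomic probes with neighbouring ETS1 and RUNX1 sites. Recombinant human RUNX1 (2 nM) was incubated alone or with ETS1 (25 nM) and detected with anti-RUNX1 antibody plus Alexa488 secondary. Values are medians over 4 replicate spots; the RUNX1+ETS1 data were normalised to the RUNX1-only data. The probes sit in constant array flanks that are not printed.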
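Also: Full-length recombinant human RUNX1 bound to double-stranded 36-bp genomic probes on a high-density microarray, scored as Alexa488 fluorescence per spot via anti-RUNX1 antibody, median of four replicate spots.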

Sequence of RUNX1 (Q01196 whole entry): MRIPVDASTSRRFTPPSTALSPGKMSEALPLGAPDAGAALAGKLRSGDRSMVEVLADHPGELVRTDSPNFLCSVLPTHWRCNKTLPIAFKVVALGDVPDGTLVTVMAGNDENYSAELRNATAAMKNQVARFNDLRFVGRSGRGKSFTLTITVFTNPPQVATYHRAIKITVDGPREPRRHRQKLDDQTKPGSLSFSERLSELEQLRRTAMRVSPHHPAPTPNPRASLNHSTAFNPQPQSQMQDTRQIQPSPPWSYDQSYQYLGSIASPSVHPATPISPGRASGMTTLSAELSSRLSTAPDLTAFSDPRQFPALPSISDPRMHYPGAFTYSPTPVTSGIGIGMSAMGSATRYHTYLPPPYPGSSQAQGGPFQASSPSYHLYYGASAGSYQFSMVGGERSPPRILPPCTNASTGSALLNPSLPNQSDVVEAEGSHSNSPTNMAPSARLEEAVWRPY

| Sequence | RUNX1 binding intensity |
| --- | --- |
| AAGTGAAGAGCTTCCGCCGGGAGACCGCGGCTGCAG | 737 |
| GTTGCAGGAAACGATGGGTTTTGTGGTATGAACTGC | 829 |
| GGAGGCGGAAGTGGAGGTTGTTGTGGCTCCGAGGGC | 727 |
| CCGCCGCGACACTTCCGGCGGCCACCACAGGGTATT | 727 |
| ACGACGTCCCGGAAGTGCTGCGGCAATGTTGCTCTT | 759 |
| AGCTTCCGAGTCTGTTGTGGAGTGGGAACCGCGACT | 724 |
| TAAGAGATTTCCTGTAAAGGTAACCACCAGCAAAGA | 721 |
| CAAGCCAACATCCTGACAGTTTAGAAACCACAGGAG | 779 |
| TGACACCAGCCCTGAGGATGTGGTTCATCCTCCCAC | 868 |
| TGAGCACTGAGCACTTCCTGTGGCTTCTGAAGCTCC | 797 |
| TTTCTTCTGATCTTCCTCCCCGCACGTCTGCACAGG | 1220 |
| AGGCGGCAGGAAATGACCCCATCCCGCAGCCTGGGC | 806 |
| CAGAGAGCGGACTTCCGCGACGCGGGTAAGCCGGGC | 670 |
| CAACCCAAGGGGATGTGCTCACTGCGGTGAGGAGGC | 806 |
| ACACCTCAGGAAGTGGCAGAGACCACAACAAGTCAG | 816 |
| GAATGGCGGATGTGGCTGGGGAGAGAAAGCCGCAGA | 836 |
| AGCGCTTCCTGGCTCCGGCCCCGCCCCTGCGGTCGG | 942 |
| ACACACTGACTTCCTGTTGTGGGAGATAAAGTGTGG | 698 |
| CCCGGCCCAGGAAACTTCAGACTTCACCGCAGCTTC | 1060 |
| GACAGGAAGCCCGCGGCAGCCTCCGTGGTTGCAGAT | 773 |

| Sequence | RUNX1 binding intensity |
| --- | --- |
| CTGTCATCTTCCTGACAGCACGCCCACAAAGGACCA | 843 |
| CTCTCTGGGCGGAAGGAACGCGGTCACCCTGAGAAA | 833 |
| ACTCACACCACGGAAACTGCGGCTCGGCAGGCTGAG | 808 |
| GTGTGAAGGAAGTGTGAGATCAAACCACAGCTGGGT | 874 |
| ATCTTAAGTGTTTCCTGACACCACAAATCCCCAAAC | 1020 |
| TTTCGAGAAAACCGGAAGTGCGTGGTCACGCCCCGC | 733 |
| GACACAAGAACAGCAGGATGTGGTCAGAGGCGTCGT | 722 |
| CATACAGGATGCTGGGGTATGTAAAACAAACCACGG | 775 |
| GGTGGCCGCCGGAAGTGTGACCGCGGGAGGGGAGTG | 743 |
| CCACCGTCCCCGGAAATAACCGCGCCTGCCTCTCAA | 1330 |
| CCAGCAAAGGAAGCTTGGTCAACCACAGCAGCCTGT | 850 |
| AATCCAACACTTCCTCCTCCACCGCAGAAAGGCAAC | 1490 |
| TGAAGTTGGTGTTTTCCGGGGGCGGTTTTTCCATTG | 897 |
| TTCTCATCCGGCCGGCTTGCTTTCCCCTGCGGTCGT | 962 |
| TGCATGTGCAGCAGAGGAAACCACAAGTTATTCCCT | 1110 |
| ACCCCAGGTACCGGAAGACCACAATTCCCAGGAGTC | 1020 |
| CTGACAGTTACTTCCTGTCTTTGTGGGCGATTGTGA | 829 |
| GGCAGGAAAGAGCTGATGCATTTCAACCGCAGCCTG | 1110 |
| CGGTCAGGTCGCAGGAAACCACAGCGGCAGCGCGGC | 1370 |
| TGCTTAGCAGGAAGTTAGTCTGCCTGTGGTAGCTCC | 734 |
